Results on 23 compounds are retold here after PubChem BioAssay (Tox21).

Structures are written as SMILES. Several values for one entry are separate records, joined by “and”; a condition that tells them apart may be missing. Identical values can stand only once. Records with an inconclusive call do not appear. Where a structure was tested more than once in an assay, its records may differ in their call. Activity calls are given as the source filed them. Unless noted, calls follow the shape of the dose curve; as a rule, active = well fitted curve in the direction sought with a large enough effect in the repeat runs; inconclusive = weak or mixed curves; inactive = no such curve, though single readings can be large; an effect the other way counts as inactive or inconclusive.

Assay [1] can be described thus: qHTS assay to identify small molecule antagonists of the peroxisome proliferator-activated receptor delta (PPARd) signaling pathway - cell viability counter screen (AID 743213). Also: nearly all actives have a fitted effect of over 50% in size. Also: potency is read from the fitted curve at half-maximal effect. Put shortly: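 Same-well viability: cells pre-incubated 5 h, dosed with compound plus 300 nM L165041, kept 17 h at 37 C, FRET substrate 2 h RT, then CellTiter-Glo 30 min RT and luminescence.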
For orientation: Quantitative high-throughput screening tests each substance at several concentrations.

The nature of assay [2]: qHTS assay to identify small molecule agonists of the farnesoid-X-receptor (FXR) signaling pathway - cell viability counter screen (AID 743218). Also: nearly all actives have a fitted effect of over 45% in size. Also: potency is read from the fitted curve at half-maximal effect. Put shortly: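 After 16 h at 37 C with test compounds, FXR-bla HEK 293T cells were given LiveBLAzer B/G substrate for 2 h at RT and then CellTiter-Glo; luminescence was taken after 30 min.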
A short description of assay [3]: qHTS assay to identify small molecule antagonists of the farnesoid-X-receptor (FXR) signaling pathway - cell viability counter screen (AID 743221; active = well fitted cell-killing curve with a large enough effect in the repeat runs, not every such curve was filed as active; also: nearly all actives have a fitted effect of over 50% in size; also: potency is read from the fitted curve at half-maximal effect). Put shortly:
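Cytotoxicity is taken from ATP luminescence (CellTiter-Glo, 30 min, room temperature) in FXR-bla HEK 293T cells previously incubated 16 h at 37 C with compound and chenodeoxycholic acid at 50 uM final.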

Assay [4] deals with Peroxisome proliferator-activated receptor delta (Homo sapiens) (UniProt Q03181). Kind of assay: qHTS assay to identify small molecule agonists of the peroxisome proliferator-activated receptor delta (PPARd) signaling pathway (AID 743212; calls by dose curve). The essentials:
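HEK293H UAS-bla reporter cells, human PPARd system; compounds delivered in DMSO after 5 h plating, then at 37 C. Beta-lactamase FRET read, 2 h RT substrate step.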

Assay [5] has the same target. The experiment in a line: qHTS assay to identify small molecule antagonists of the peroxisome proliferator-activated receptor delta (PPARd) signaling pathway (AID 743215; active = well fitted inhibition curve with a large enough effect in the signal ratio in the repeat runs, not every such curve was filed as active; the % refers to the signal ratio;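 also: cells stimulated with agonist L165041 at 300 nM final during compound exposure; series mostly up to about 62 µM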). Put shortly:
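With L165041 present at 300 nM final, compounds were incubated 17 h at 37 C on PPARd UAS-bla HEK293H cells. A FRET-based beta-lactamase substrate was then applied for 2 h at room temperature and fluorescence intensity recorded.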

Assay [6] addresses Vitamin D3 receptor (Homo sapiens) (UniProt P11473). The experiment in a line: qHTS assay to identify small molecule agonists of the vitamin D receptor (VDR) signaling pathway (AID 743222; calls by dose curve). Put shortly: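 VDR-bla cells were seeded, left 4 h, treated with compounds in DMSO for 16 h, incubated 2 h at RT with B/G FRET substrate, and read for fluorescence.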
Assay [7] shares this target. The experiment in a line: qHTS assay to identify small molecule antagonists of the vitamin D receptor (VDR) signaling pathway (AID 743223; active = well fitted inhibition curve with a large enough effect in the signal ratio in the repeat runs, not every such curve was filed as active; the % refers to the signal ratio). The essentials: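 Quantitative HTS in VDR-bla reporter cells stimulated with 1alpha,25-dihydroxyvitamin D3, 3 nM final. Compound exposure 16 h, 37C, 5% CO2. Read-out: beta-lactamase FRET substrate fluorescence, 2 h RT.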
In assay [8] the target is Bile acid receptor (Homo sapiens) (UniProt Q96RI1). The experiment in a line: qHTS assay to identify small molecule antagonists of the farnesoid-X-receptor (FXR) signaling pathway (AID 743217; active = well fitted inhibition curve with a large enough effect in the signal ratio in the repeat runs, not every such curve was filed as active; the % refers to the signal ratio). Put shortly: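 In this cell-based antagonist screen, inhibition of CDCA-driven (50 uM final) UAS-beta-lactamase expression in HEK 293T cells was measured by FRET fluorescence following 16 h compound exposure at 37 °C.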
Chain of Bile acid receptor (Homo sapiens) (Q96RI1 whole entry, looked up): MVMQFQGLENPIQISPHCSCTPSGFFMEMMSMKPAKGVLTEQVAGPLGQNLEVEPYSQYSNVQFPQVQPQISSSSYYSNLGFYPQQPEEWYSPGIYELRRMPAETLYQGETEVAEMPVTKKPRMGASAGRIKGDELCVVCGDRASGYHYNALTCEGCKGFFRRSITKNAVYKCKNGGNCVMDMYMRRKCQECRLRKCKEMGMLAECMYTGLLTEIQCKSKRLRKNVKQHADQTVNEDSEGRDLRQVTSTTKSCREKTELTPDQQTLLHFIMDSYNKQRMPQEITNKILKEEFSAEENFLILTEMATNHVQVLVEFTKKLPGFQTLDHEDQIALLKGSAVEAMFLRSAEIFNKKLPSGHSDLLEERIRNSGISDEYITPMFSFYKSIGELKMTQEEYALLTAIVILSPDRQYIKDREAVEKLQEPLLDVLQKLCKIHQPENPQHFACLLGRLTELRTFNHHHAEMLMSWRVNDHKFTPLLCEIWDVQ

Assay [9] shares this target. Kind of assay: qHTS assay to identify small molecule agonists of the farnesoid-X-receptor (FXR) signaling pathway (AID 743220; active = well fitted activation curve with a large enough effect in the signal ratio in the repeat runs, not every such curve was filed as active; the % refers to the signal ratio). The essentials:
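Beta-lactamase reporter under UAS control in GeneBLAzer FXR HEK 293T cells (5000/well) measured with LiveBLAzer FRET substrate after 2 h at room temperature. Compound exposure lasted 16 h at 37C.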

Chain of Vitamin D3 receptor (Homo sapiens) (P11473 whole entry, looked up): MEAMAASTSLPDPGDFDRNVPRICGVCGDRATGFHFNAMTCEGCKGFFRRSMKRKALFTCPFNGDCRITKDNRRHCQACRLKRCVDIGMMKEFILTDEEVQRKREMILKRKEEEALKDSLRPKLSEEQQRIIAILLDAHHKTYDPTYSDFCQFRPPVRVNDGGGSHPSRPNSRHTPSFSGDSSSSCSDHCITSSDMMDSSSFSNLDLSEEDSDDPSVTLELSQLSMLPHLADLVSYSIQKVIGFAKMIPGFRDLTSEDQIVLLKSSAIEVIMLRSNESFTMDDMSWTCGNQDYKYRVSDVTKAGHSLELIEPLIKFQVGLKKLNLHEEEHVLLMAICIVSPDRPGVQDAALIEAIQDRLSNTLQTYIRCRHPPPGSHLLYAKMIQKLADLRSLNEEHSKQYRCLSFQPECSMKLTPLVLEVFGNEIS
Chain of Peroxisome proliferator-activated receptor delta (Homo sapiens) (Q03181 whole entry, looked up): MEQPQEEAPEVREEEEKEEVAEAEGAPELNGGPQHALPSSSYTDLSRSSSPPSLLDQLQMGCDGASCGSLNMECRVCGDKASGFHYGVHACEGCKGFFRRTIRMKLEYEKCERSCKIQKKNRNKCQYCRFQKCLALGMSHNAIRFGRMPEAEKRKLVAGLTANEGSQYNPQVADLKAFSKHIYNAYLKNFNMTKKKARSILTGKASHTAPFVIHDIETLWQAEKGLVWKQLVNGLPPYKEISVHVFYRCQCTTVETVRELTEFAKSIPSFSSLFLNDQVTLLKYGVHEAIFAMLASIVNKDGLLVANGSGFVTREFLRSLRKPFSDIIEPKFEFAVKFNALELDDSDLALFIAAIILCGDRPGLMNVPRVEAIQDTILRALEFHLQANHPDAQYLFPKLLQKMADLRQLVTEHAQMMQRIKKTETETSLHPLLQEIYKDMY

Regarding `CN(C)C(=N)N=C(N)N`, the Potency entry in assay [1], in assay [2] and in assay [3] was “inactive” in each case.
Take `Cc1[nH]c(=O)c(C#N)cc1-c1ccncc1`: the outcome in assay [4] was inactive. In addition, the Potency entry in assay [1], in [5], in assay [2] and in assay [3] was “inactive” each time.
`Cc1cccc([N+](=O)[O-])c1C`: the outcome in assay [4], in assay [6] and in assay [7] was inactive. Further, the Potency entry in [1], in [5], in assay [2] and in assay [3] was “inactive” in each case.
For the compound `C[C@]12CCC(=O)C=C1CC[C@@H]1[C@@H]2C(=O)C[C@@]2(C)[C@H]1CC[C@]2(O)C(=O)CO`, the outcome in assay [4] was inactive. The Potency in [1] was 49 µM (active) and inactive. Further, the Potency entry in assay [2] and in assay [3] was “inactive” each time.
As for `CCC(C)OC(=O)c1ccc(O)cc1` (configuration not stated), the compound was classed as inactive in assay [4], in assay [6] and in [7]. Besides, the Potency result in [1], in [5], in assay [2] and in [3] was “inactive” in each case.
Turning to `CN(C)CCC=C1c2ccccc2CCc2ccccc21`, the result in assay [4], in assay [6] and in assay [7] was inactive. For the same compound, the Potency in assay [1] was 24.5 µM (active); in assay [2], 49 µM (active) and 19.5 µM (active); in assay [3], 43.7 µM (active) and 29.8 µM (active). Besides, the Potency entry in assay [5] and in [8] was “inactive” each time.
For `Cc1ccc2c(n1)Oc1ccc(C(C)C(=O)OCC(=O)N(C)C)cc1C2` (configuration not stated), the compound was classed as inactive in [4], in assay [6] and in assay [7]. The Potency result in assay [1], in assay [5], in assay [2] and in assay [3] was “inactive” in each case.
For the compound `O=[N+]([O-])c1ccc2c(c1)Cc1ccccc1-2`, in assay [4], the compound was classed as inactive. The Potency result in assay [1], in assay [5], in [2] and in assay [3] was “inactive” throughout.
`O=c1oc(=O)c2cc3c(=O)oc(=O)c3cc12`: the compound was called inactive in assay [4], in [6] and in assay [7]. Besides, the Potency result in assay [1], in assay [5] and in assay [3] was “inactive” throughout.
`COC(=O)Nc1nc2ccc(S(=O)c3ccccc3)cc2[nH]1` (configuration not stated): the Potency entry in assay [1], in [2] and in assay [3] was “inactive” throughout. In [6], the outcome was inactive.
Take `O=CCc1ccccc1`: the Potency entry in assay [1], in assay [8], in [2] and in assay [3] was “inactive” in each case. Further, the compound was called inactive in assay [6] and in [7].
Regarding `CCCc1c(OCCCCc2nn[nH]n2)ccc(C(C)=O)c1O`, the Potency result in [1], in [5], in assay [8], in assay [2] and in [3] was “inactive” in each case. Also, in [6], the outcome was inactive.
With `CNCCCC12CCC(c3ccccc31)c1ccccc12`, the call in assay [4] and in [7] was inactive. For the same compound, the Potency was 9.77 µM (active) and 16.8 µM (active) in assay [1]; 19.5 µM (active) and inactive in assay [2]; 38.9 µM (active) in assay [3].
For `S=C(NC1CCCCC1)NC1CCCCC1`, the compound was called inactive in assay [4], in [6] and in assay [7]. The Potency entry in [2] and in assay [3] was “inactive” each time.
For `c1ccc(Nc2ccccc2)cc1`, the call in assay [4], in assay [6] and in assay [7] was inactive. In addition, the Potency result in [1], in [5], in [2] and in assay [3] was “inactive” in each case.
For `Clc1nc(Cl)c(Cl)c(Cl)c1Cl`, the result in [4], in assay [6] and in assay [7] was inactive. For the same compound, the Potency entry in assay [1], in assay [5], in assay [2] and in assay [3] was “inactive” throughout.
With `Cc1cccc(N(C)C(=S)Oc2ccc3ccccc3c2)c1`, the Potency result in assay [1], in assay [8], in [2] and in assay [3] was “inactive” throughout. For the same compound, the compound was classed as inactive in assay [9], in assay [6] and in assay [7].
Take `c1cc(N(CC2CO2)CC2CO2)ccc1OCC1CO1` (configuration not stated): the Potency result in [1] and in assay [3] was “inactive” in each case.
Consider `COc1c(Cl)c(Cl)c(Cl)c(Cl)c1Cl`, for which the Potency entry in [1], in assay [8], in [2] and in assay [3] was “inactive” throughout.
For the compound `COC(=O)c1ccccc1`, the compound was classed as inactive in assay [4], in assay [6] and in [7]. For the same compound, the Potency entry in assay [1], in [5], in assay [2] and in assay [3] was “inactive” each time.
In the case of `Cc1c(C(N)=O)cc([N+](=O)[O-])cc1[N+](=O)[O-]`, the result in assay [4], in assay [6] and in assay [7] was inactive. Moreover, the Potency entry in assay [1], in [5], in [2] and in assay [3] was “inactive” each time.
For the compound `CCOCCOCCO`, in assay [4], the result was inactive. For the same compound, the Potency entry in assay [1], in [5], in assay [2] and in assay [3] was “inactive” each time.
Consider `CCCCC(CC)COP(=O)(OCC(CC)CCCC)OCC(CC)CCCC` (configuration not stated), for which the compound was classed as inactive in assay [4], in assay [6] and in assay [7]. Besides, the Potency entry in assay [1], in assay [5], in assay [8], in assay [2] and in assay [3] was “inactive” in each case.
